Among all 2,400 compounds or so, about 580 (24%) were called active.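 Rule for the calls: active = activity change at or above the mean plus 3 SD of buffer wells without dofetilide, per plate; inactive = the rest.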 Not all results are given here.

The target in this assay is Potassium voltage-gated channel subfamily KQT member 2 (Rattus norvegicus) (UniProt O88943). Kind of assay: rat KCNQ2 channel activation by compounds alone, confirmation, counter-screen for hERG block protector project, cell-based, CHO, FluxOR thallium flux (AID 1942).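 Note: normalized value minus buffer-control mean plus three SD of buffer wells.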 Conditions: CHO-KCNQ2 cells, FluxOR thallium flux fluorescence; at 10 µM; hits give high values.
Chain of Potassium voltage-gated channel subfamily KQT member 2 (Rattus norvegicus) (O88943 whole entry, looked up): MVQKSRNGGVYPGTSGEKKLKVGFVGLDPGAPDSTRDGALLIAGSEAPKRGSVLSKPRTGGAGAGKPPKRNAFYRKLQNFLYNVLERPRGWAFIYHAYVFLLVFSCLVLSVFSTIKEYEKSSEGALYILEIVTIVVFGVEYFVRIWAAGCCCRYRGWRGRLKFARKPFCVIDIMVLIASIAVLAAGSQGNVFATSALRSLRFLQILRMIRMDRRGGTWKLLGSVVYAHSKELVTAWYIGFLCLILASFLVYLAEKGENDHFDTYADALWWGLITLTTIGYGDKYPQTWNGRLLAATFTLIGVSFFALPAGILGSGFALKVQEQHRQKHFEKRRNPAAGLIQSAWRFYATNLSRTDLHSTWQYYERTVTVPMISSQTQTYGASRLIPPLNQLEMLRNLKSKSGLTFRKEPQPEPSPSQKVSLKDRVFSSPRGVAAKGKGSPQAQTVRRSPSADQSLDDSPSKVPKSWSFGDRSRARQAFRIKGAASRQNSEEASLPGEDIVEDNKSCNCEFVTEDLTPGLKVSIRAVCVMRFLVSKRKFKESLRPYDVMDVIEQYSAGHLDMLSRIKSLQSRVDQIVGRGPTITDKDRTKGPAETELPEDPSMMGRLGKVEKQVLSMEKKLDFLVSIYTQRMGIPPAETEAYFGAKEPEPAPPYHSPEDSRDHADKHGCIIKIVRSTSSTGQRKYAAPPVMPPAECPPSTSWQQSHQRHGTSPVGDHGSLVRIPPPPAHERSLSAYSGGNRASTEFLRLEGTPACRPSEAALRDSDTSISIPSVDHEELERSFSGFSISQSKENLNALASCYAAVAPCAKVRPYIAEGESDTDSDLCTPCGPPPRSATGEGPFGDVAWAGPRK
On to `O=C(NC(=S)Nc1ccccc1)c1cncc(C#Cc2ccccc2)c1`, for which the activity change, less the hit threshold was -13% (inactive).
Next, `CCc1cccc(C)c1NC(=O)C1=C(C(=O)O)CCCC1`: -15.9% (inactive).
Take `CC(C)(C)OC(=O)NCCCC(CCCNC(=O)OC(C)(C)C)C(=O)O`: the activity change, less the hit threshold is -22.6% (inactive).
For the compound `COC(=O)c1c(N2C(=O)CC(Sc3ncccc3C(=O)O)C2=O)sc(C)c1C` (configuration not stated), the activity change, less the hit threshold is -12.9% (inactive).
The value for `COc1ccc(-n2ncc3c2CC(C)(C)CC3NC(=O)c2cn[nH]c2)cc1` (configuration not stated) was -22.9% (inactive); that for `Oc1c(N=NC(=S)Nc2ccccc2F)c2ccccc2n1Cc1ccccc1F` was -12.8% (inactive); that for `CCOc1ccccc1NC(=S)NC(=O)c1ccco1` was -5.9% (inactive).
The value for `CCOC(=O)N1CCC(N2C(=O)c3ccccc3C2Nc2cccnc2)CC1` (configuration not stated) was -1.9% (inactive); that for `COC(=O)c1c(NC(=S)Nc2ccc(F)cc2[N+](=O)[O-])sc2c1CCCCC2` was 1.5% (active); that for `CCOc1ccc(C(C)NC(=S)NC2CCCCC2)cc1` (configuration not stated) was 9.5% (active).
The value for `O=C(O)CN1C(=O)C(=O)N(Cc2ccc(C(F)(F)F)cc2)C1=O` was -4.3% (inactive).
For the compound `Oc1c(Br)cc(Br)cc1C=Nc1ccc2c(c1)OCCO2`, the activity change, less the hit threshold is -1.5% (inactive).
Take `O=C1C2CC=CCC2C(=O)N1c1ccc(Cc2ccncc2)cc1` (configuration not stated): the activity change, less the hit threshold was -5.4% (inactive).
Consider `COc1cc(C2c3c(n[nH]c3C)C(=O)N2c2ccc(C)cc2)ccc1O` (configuration not stated), for which the activity change, less the hit threshold was -19.5% (inactive).
Take `O=c1c(-c2ccc(Cl)cc2)[n+]([O-])c2ccccc2n1O`: the activity change, less the hit threshold is 92.9% (active).
Take `CN(C)/C=C/C(=O)c1ccc(Cl)cc1Cl`: the activity change, less the hit threshold was -15.1% (inactive).
Next, `C=CCN(c1ccc(Cl)cc1)S(=O)(=O)c1cccc(C(=O)O)c1`: 4.4% (active); `O=C(NC(=S)NCCC1=CCCCC1)c1ccco1`: 42.7% (active); `O=[N+]([O-])c1cccnc1Sc1n[nH]c(-c2ccc(Cl)cc2)n1`: -16.6% (inactive).
Next, `O=C(N/N=C/c1cccs1)C(=O)Nc1cccc(Cl)c1`: -12.5% (inactive); `CCCNS(=O)(=O)c1ccc(OCC(=O)Nc2ccc3c(c2)OCCO3)cc1`: -11.5% (inactive); `CCCCNC1=CC(=O)C(=O)c2ccccc21`: -18.9% (inactive).
The value for `O=c1oc2cc(OCCO)ccc2c2c1CCCC2` was -17.1% (inactive); that for `COc1ccccc1-n1c(CCC(=O)O)ccc1-c1ccccc1` was -13.3% (inactive).
Regarding `Cc1ccc(C(C)NC(=S)NC2CCCCC2)cc1C` (configuration not stated), the activity change, less the hit threshold was 46.1% (active).
The value for `COc1ccc(C(=O)NNC(=O)C(=O)Nc2cccc3ccccc23)cc1` was 59.1% (active); that for `Cc1ccc(NC(=S)N2CCN(c3ccccc3F)CC2)c(C)c1` was -10.4% (inactive); that for `CC(NS(=O)(=O)c1ccccc1)C(N)=O` (configuration not stated) was -21.1% (inactive).
`O=c1[nH]c(C(Cl)(Cl)Cl)nc2ccc3ccccc3c12`: the activity change, less the hit threshold was 15.1% (active).
The value for `CCOC(=O)CSc1nnc(NC(=O)c2ccc3c(c2)OCO3)s1` was -23.9% (inactive); that for `O=C(CCSc1ccc(Br)cc1)c1ccc(O)cc1` was -15% (inactive).
Next, `Cc1c(C(=O)NN2CCN(C)CC2)cccc1[N+](=O)[O-]`: -11.1% (inactive); `Cc1ccc(C(C)NC(=O)c2cccs2)cc1C` (configuration not stated): 4% (active).
For the compound `Cc1cc(C)nc(NS(=O)(=O)c2ccc(NC(=O)Cc3ccccc3)cc2)n1`, the activity change, less the hit threshold is -11.1% (inactive).
As for `CCN1C(=O)c2cccc3c(S(=O)(=O)NCC4CCCO4)ccc1c23` (configuration not stated), the activity change, less the hit threshold is -21.6% (inactive).
The value for `Cn1c(=O)cc(-c2ccccc2)c2ccccc21` was -20.4% (inactive).
The value for `COc1ccc2nc(/N=C/c3c(C)[nH]n(-c4ccc(C)cc4)c3=O)sc2c1` was 103% (active); that for `COc1ccc(NC(=S)NC(=O)c2csnn2)cc1` was 52.2% (active).
As to `CCCCCOCC1CC(C/C(C)=N/Nc2nc(-c3ccccc3)cs2)C(=O)O1` (configuration not stated), the activity change, less the hit threshold was -18.7% (inactive).
On to `O=C(NC(=S)Nc1ccccc1F)c1ccc(Br)o1`, for which the activity change, less the hit threshold was 59.7% (active).
For `O=C(CCc1ccccc1Cl)Nc1ccc(S(=O)(=O)N2CCOCC2)cc1`, the activity change, less the hit threshold was -19.3% (inactive).
In the case of `CCOC(=O)CP(=O)(c1ccccc1)c1ccccc1`, the activity change, less the hit threshold was -20% (inactive).
For the compound `COc1cccc(C(=O)/C=C/Nc2ccc(S(=O)(=O)Nc3cnc4ccccc4n3)cc2)c1`, the activity change, less the hit threshold is -20.6% (inactive).
The value for `CCc1c(C)nc(SC)n(CC#N)c1=O` was -14.4% (inactive); that for `CCc1ccc(C(=O)CSc2nc3ccccc3c(=O)[nH]2)cc1` was -15.1% (inactive); that for `CCCNC(=O)CN1C(=O)NC(Cc2c[nH]c3ccccc23)C1=O` (configuration not stated) was -17.5% (inactive).
The value for `COc1ccccc1NC1=C(NC(C)=O)C(=O)c2ccccc2C1=O` was 14.4% (active); that for `CCOc1ccc(N=Nc2cc(C(C)C)ccc2O)cc1` was -9.1% (inactive).
Take `O=C(NC(=S)Nc1ccccc1N1CCCC1)c1cccs1`: the activity change, less the hit threshold is -17.3% (inactive).
Turning to `O=C(Cn1cnc2ccccc21)c1ccccc1`, the activity change, less the hit threshold was -11.5% (inactive).
Next, `Cc1ccc2[nH]c3c(c2c1)CNCC3`: -13.7% (inactive).
Next, `Fc1ccc(-n2cc(-c3ccccc3)c3c(=S)nc[nH]c32)cc1`: -9.7% (inactive); `Cc1ccc(CNS(=O)(=O)c2cc3c4c(c2)CCN4C(=O)CC3)cc1`: -11.7% (inactive).
`CC(=O)Nc1nc2c(F)cccc2s1`: the activity change, less the hit threshold is -18.4% (inactive).
As for `Cc1cccc(Cn2c(O)c(N=NC(=S)Nc3ccccc3F)c3ccccc32)c1`, the activity change, less the hit threshold was -22.3% (inactive).
With `CC1CCCC(C)N1S(=O)(=O)c1ccc(NC(=O)CCn2cnc3ccccc3c2=O)cc1` (configuration not stated), the activity change, less the hit threshold is -11.1% (inactive).
Next, `O=C(Nc1ccccc1)N1CCSc2cc(Cl)ccc21`: -9.1% (inactive); `C[C@@H]1CCCCCCCCCCC1=O`: -18% (inactive); `CSc1ccc(C2NN=C(c3ccccc3)S2)cc1` (configuration not stated): -15.8% (inactive).
Next, `CCN1C(=O)/C(=C/N2CCc3ccccc32)SC1=S`: -17.3% (inactive).
With `NC(=O)c1cccnc1Nc1cccc([N+](=O)[O-])c1`, the activity change, less the hit threshold is -14.1% (inactive).
The value for `Oc1c(Cl)cc(Cl)cc1/C=N/c1ncn[nH]1` was 23.9% (active).
Take `Cc1ccc(C(=O)CC(=O)c2ccc(C)cc2O)cc1`: the activity change, less the hit threshold was -9.3% (inactive).
Next, `CCOC(=O)C(=CNc1ccc(OC)cc1[N+](=O)[O-])C(=O)OCC`: -13.9% (inactive); `CCCCNC(=O)c1onc(CSc2nc3ccccc3[nH]2)c1C(=O)NCCCC`: -19% (inactive); `CCSc1nc2c(c(=O)[nH]1)C(c1ccc(C)cc1)C1=C(CCCC1=O)N2` (configuration not stated): -8.9% (inactive).
Next, `O=C(c1cc2c(s1)-c1ccccc1OC2)N1CCCC1`: -12.6% (inactive); `CCn1c(=S)[nH]c2c(c1=O)C(C)(C)Cc1ccccc1-2`: 35.3% (active).
Regarding `CCCn1c(SCC(=O)Nc2nc(-c3ccc(OC)cc3)cs2)nc2c1c(=O)n(C)c(=O)n2C`, the activity change, less the hit threshold was -16.4% (inactive).
The value for `O=C(NC(=S)N1CCc2ccccc21)c1ccco1` was 0.6% (active); that for `Cc1cc(OCC(=O)Nc2cc(S(=O)(=O)N3CCOCC3)ccc2N2CCCC2)ccc1C(C)C` was -14.1% (inactive); that for `Cc1cc([N+](=O)[O-])ccc1-c1ccc(C2Nc3ccccc3C(=O)N2O)o1` (configuration not stated) was -3.8% (inactive).
With `Cc1cc2[nH]c(=O)c(=O)[nH]c2cc1S(=O)(=O)N1CCN(c2cccc(C)c2C)CC1`, the activity change, less the hit threshold is -10.5% (inactive).
Next, `COc1ccc(NC(=O)CC23CC4CC(CC(C4)C2)C3)cn1`: 44.4% (active); `COC(=O)C1=NN(C(=O)c2cccc(Br)c2)C(O)(c2ccc(Cl)cc2)C1` (configuration not stated): 134% (active); `COc1ccccc1NC(=S)N1CCCc2ccccc21`: -23.2% (inactive).
As to `COc1ccc(N(C(=O)c2ccco2)S(=O)(=O)c2cccs2)cc1`, the activity change, less the hit threshold was -19.4% (inactive).
`O=C(CSc1nc(N2CCCCC2)nc(N2CCCCC2)n1)c1ccccc1`: the activity change, less the hit threshold is 31.5% (active).
Consider `CC1Cc2ccccc2N1C(=S)NC(=O)c1ccco1` (configuration not stated), for which the activity change, less the hit threshold is -3.3% (inactive).
For `Cc1cccc(NC(=S)NC(=O)c2ccc(Br)o2)c1`, the activity change, less the hit threshold was 46.1% (active).
Next, `CCc1ccc2[nH]c(O)c(N=Nc3nc(-c4ccccc4)cs3)c2c1`: -16.3% (inactive); `CCC(=O)Nc1nnc(-c2ccccn2)o1`: -22.5% (inactive); `O=C1CSC(=S)N1/N=C/c1cc(Br)ccc1O`: -6.3% (inactive).
Turning to `COc1ccc(-c2cc(C(=O)Nc3ccccc3SC)no2)cc1`, the activity change, less the hit threshold is -15.3% (inactive).
Next, `C/C(=N\Nc1nc2ccccc2nc1C)c1ccccc1O`: 7.3% (active); `CCOc1cccc(/C=N/NC(=O)c2ccc3c(c2)OCCO3)c1O`: -18.5% (inactive).
On to `COC(=O)c1ccc(NN=Nc2ccc(C)cc2)cc1`, for which the activity change, less the hit threshold was -4.6% (inactive).
Turning to `O=S(=O)(NC(=S)NC1CCCCC1)c1ccc(Br)cc1`, the activity change, less the hit threshold was 5.4% (active).
Next, `CCN(CC)c1ccc(NC(=S)NC(=O)c2cccs2)cc1`: -9.5% (inactive).
On to `CN1C(=O)NC(c2cccc([N+](=O)[O-])c2)C2=C1CC(C)(C)CC2=O` (configuration not stated), for which the activity change, less the hit threshold is -22.1% (inactive).
Turning to `CCSc1nnc(NC(=O)CC(C)C)s1`, the activity change, less the hit threshold is -11.1% (inactive).
Consider `CC1CN(S(=O)(=O)c2ccc(-c3nc4ccccc4s3)cc2)CC(C)O1` (configuration not stated), for which the activity change, less the hit threshold was -3.8% (inactive).
The value for `Cc1cccc(N/C(N)=N/c2nc(C)cc(=O)[nH]2)c1` was -13.7% (inactive).
Next, `CCOCCCNC(=O)C(NC(=O)Cc1cccs1)c1ccc(C)cc1` (configuration not stated): -21.4% (inactive); `CC(=O)Cn1c(=O)c2c(nc3n2CCCN3Cc2ccccc2)n(C)c1=O`: -11.9% (inactive); `CC(Oc1ccccc1F)C(=O)NC1CCS(=O)(=O)C1` (configuration not stated): -17.8% (inactive).
As to `Cc1nn(C)cc1C(=O)Nc1ccc2c(c1)OCCO2`, the activity change, less the hit threshold is -19.7% (inactive).

The values above are taken from PubChem BioAssay AID1942 (Johns Hopkins Ion Channel Center, 2009).
